This is an account of results in PubChem BioAssay (NCATS).

Records with an inconclusive call do not appear. Unmarked numbers belong to inactive results. Calls of active or inactive are those of the source. The call rests on the fitted dose curve; in most records, active means well fitted curve in the direction sought with a large enough effect; inconclusive means small, poorly fitted or top-dose-only effect, or another doubt; inactive means no such curve, though single readings can be large; an effect the other way counts as inactive or inconclusive.

For one experiment, the system named is C33A. The experiment can be described thus: Primary qHTS to identify gynecologic anti-cancer compounds using libraries of approved drugs and bioactive compounds (AID 1345084). Further: nearly all actives have a fitted effect of over 55% in size. Conditions: Gynecologic cancer cell panel viability, ATPlite luminescence, 48 h; series mostly up to 57.5 µM. Summed up:
(§1)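 Luminescence from the ATPlite ATP-monitoring reagent indicates viable cell number; lower signal means cytotoxicity. Cells received compound 16 h after seeding and were exposed for 48 h across five concentrations.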
For orientation: In qHTS, concentration-response curves come from the screen itself.

In a further experiment the test system is Es-2. The experiment is described as above. Conditions: Gynecologic cancer cell panel viability, ATPlite luminescence, 48 h; series mostly up to 57.5 µM. In short, it runs like this: as §1
The subject of a further experiment is HeLa. The description is as above. The following applies: Gynecologic cancer cell panel viability, ATPlite luminescence, 48 h; series mostly up to 57.5 µM. Summed up: as §1
In general terms: ATP-based viability assays read luminescence as a measure of living cells.

A further experiment has as its system JEG-3. Described as above. Conditions: Gynecologic cancer cell panel viability, ATPlite luminescence, 48 h; series mostly up to 57.5 µM. Summed up:
as §1

Another experiment relates to OV90. The description is as above. The following applies: Gynecologic cancer cell panel viability, ATPlite luminescence, 48 h; series mostly up to 57.5 µM. Summed up: as §1
In a further experiment the test system is PA-1. The description is as above. The following applies: Gynecologic cancer cell panel viability, ATPlite luminescence, 48 h; series mostly up to 57.5 µM. In short, it runs like this:
as §1

In another experiment the test system is Tov-21-G. Described as above. Conditions: Gynecologic cancer cell panel viability, ATPlite luminescence, 48 h; series mostly up to 57.5 µM. Summed up: as §1
Another experiment relates to Tov112D. Described as above. The following applies: Gynecologic cancer cell panel viability, ATPlite luminescence, 48 h; series mostly up to 57.5 µM. Summed up: as §1
The subject of a further experiment is CASKI. The experiment is described as above. Conditions: Gynecologic cancer cell panel viability, ATPlite luminescence, 48 h; series mostly up to 57.5 µM. Summed up: as §1
The subject of the next experiment is SKOV3. Described as above. The following applies: Gynecologic cancer cell panel viability, ATPlite luminescence, 48 h; series mostly up to 57.5 µM. In short, it runs like this: as §1
Experiment [1] can be described thus: qHTS assay to identify inhibitors of the type 1 interferon - major histocompatibility complex class I in skeletal muscle: Counter screen cell viability and HiBit confirmation (AID 1347412). Further: nearly all actives have a fitted effect of over 60% in size. Conditions: iHSKM muscle cells + IFN-b, HiBiT or CellTiter-Glo, 24 h. In short, it runs like this:
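After 24 h with human IFN-beta (4 ng/ml) and compound titrations (top 46 uM final, 1:3, 12 points), HLA-B HiBit myoblasts were lysed for either Nano-Glo HiBiT luminescence or CellTiter Glo viability on paired plates.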

In a further experiment the test system is Hek293T. Kind of experiment: Primary qHTS to identify gynecologic anti-cancer compounds using libraries of approved drugs and bioactive compounds (AID 1345084). Further: nearly all actives have a fitted effect of over 55% in size. The following applies: Gynecologic cancer cell panel viability, ATPlite luminescence, 48 h, control line for the selectivity index; series mostly up to 57.5 µM. In short, it runs like this:
as §1
On the % scale 0 is the no-effect control and ±100 the full control effect; potency means the concentration at half of the fitted maximal effect.

On to `CN(C)c1ccc2c(c1)OC(N)=C(C#N)C2c1cccc(C(F)(F)F)c1` (stereo not drawn), for which the Potency is 0.631 µM (active) with C33A; 1 µM (active) in the experiment with Es-2; 0.501 µM (active) in the experiment with HeLa; 0.282 µM (active) in the experiment with JEG-3; 1.41 µM (active) with OV90; 0.178 µM (active) with PA-1. In addition, the Potency in the experiment with Tov-21-G is 0.251 µM (active); in the experiment with Tov112D it was 0.316 µM (active).
Regarding `CN(C)C/C=C/C(=O)Nc1cccc(C(=O)Nc2ccc(Nc3nccc(-c4cccnc4)n3)cc2)c1`, the Potency in the experiment with C33A is 12.6 µM (active); with CASKI it was 7.08 µM (active); with HeLa, 20 µM (active); in the experiment on OV90, 10 µM (active); in the experiment on Tov112D, 10 µM (active).
On to `O=C1NC(=O)C(c2cn3c4c(cccc24)CCC3)C1c1c[nH]c2ccccc12` (stereo not drawn), for which the Potency is 20 µM (active) with C33A; 10 µM (active) in the experiment on Es-2; 3.16 µM (active) in the experiment on HeLa; 3.16 µM (active) in the experiment with PA-1; 5.01 µM (active) in the experiment on Tov112D. In addition, the Potency entry in the experiment on CASKI is “inactive”.
With `CCN1CCN(Cc2ccc(NC(=O)c3ccc(C)c(/C=C/c4cnc5[nH]ccc5c4OC)c3)cc2C(F)(F)F)CC1`, the Potency with C33A is 14.1 µM (active); with CASKI it was 12.6 µM (active); with Es-2, 10 µM (active); with HeLa it was 15.8 µM (active); in the experiment on OV90 it was 17.8 µM (active); in the experiment with PA-1 it was 5.62 µM (active). The Potency in the experiment with SKOV3 was 8.91 µM (active); in the experiment on Tov-21-G, 2.51 µM (active); in experiment [1] (HiBiT), 6.25 µM (active); in experiment [1] (Viability), 14 µM (active). Also, the Potency result in the experiment with JEG-3 is “inactive”.
Regarding `CNC(=O)c1ccccc1Nc1cc(Nc2ccc(N3CCOCC3)cc2OC)ncc1C(F)(F)F`, the Potency entry in the experiment on C33A, in the experiment on CASKI, with Es-2, with Hek293T, in the experiment on JEG-3 and with OV90 was “inactive” throughout. For the same compound, the Potency result in the experiment on SKOV3 and with Tov112D was “inactive” throughout. For the same compound, in the experiment on PA-1, the Potency was 15.8 µM (active).
As for `CN(c1ccccc1CNc1nc(Nc2ccc3c(c2)CC(=O)N3)ncc1C(F)(F)F)S(C)(=O)=O`, the Potency in the experiment with C33A was 6.31 µM (active); with Es-2, 20 µM (active); in the experiment with HeLa, 15.8 µM (active); in the experiment with OV90, 8.91 µM (active); in the experiment with PA-1, 15.8 µM (active); in the experiment with Tov112D, 25.1 µM (active). Further, in the experiment on Tov-21-G, the Potency entry was “inactive”.
Turning to `Cc1ccccc1-n1c([C@H](C)Nc2nc(N)nc3nc[nH]c23)nc2cccc(C)c2c1=O`, the Potency result in the experiment on C33A, in the experiment with Hek293T, with OV90, with SKOV3 and with Tov112D was “inactive” in each case. In addition, the Potency in the experiment with CASKI was 31.6 µM (active).
In the case of `O=C(O)C1CN(Cc2ccc(-c3nc4cc(Cc5ccccc5F)ccc4s3)c(F)c2)C1`, the activity change, negative = cytotoxicity in the experiment on C33A was 7.49% [at 11.6 µM]; in the experiment on Es-2, 0.907% [at 11.6 µM]; with HeLa, 11.8% [at 11.6 µM]; with Hek293T it was 9.39% [at 11.6 µM]; in the experiment with JEG-3 it was 9.86% [at 11.6 µM]; in the experiment with OV90 it was 12.7% [at 11.6 µM]. Also, the activity change, negative = cytotoxicity in the experiment with Tov-21-G is 0.219% [at 11.6 µM]; in the experiment with Tov112D, 10.6% [at 11.6 µM].
On to `O=C(/C=C/c1cccc(S(=O)(=O)Nc2ccccc2)c1)NO`, for which the Potency is 11.2 µM (active) in the experiment on C33A; 8.91 µM (active) in the experiment with CASKI; 5.01 µM (active) in the experiment with Es-2; 4.47 µM (active) in the experiment with HeLa; 4.47 µM (active) in the experiment with JEG-3; 3.98 µM (active) in the experiment with OV90. The Potency was 1.26 µM (active) in the experiment with PA-1, 11.2 µM (active) in the experiment on SKOV3, 3.98 µM (active) with Tov112D and 3.13 µM (active) in experiment [1] (HiBiT). Moreover, in experiment [1] (Viability, at 45.9 µM (top of the series)), the activity change, negative = inhibition was -9.07%.
Consider `CN(C)CCCCC(=O)Nc1ccc(NC(=S)NC(=O)c2ccc(C(C)(C)C)cc2)cc1`, for which the Potency entry in the experiment on C33A, in the experiment on CASKI, with JEG-3 and in the experiment with Tov112D was “inactive” each time. In addition, the Potency in the experiment with PA-1 was 15.8 µM (active).
Take `O=[N+]([O-])c1cccc2[nH]c(CNc3nc(N4CCOCC4)nc4c3ncn4-c3ccsc3)nc12`: the Potency with C33A is 0.178 µM (active); with CASKI, 0.891 µM (active); in the experiment with HeLa it was 0.891 µM (active); in the experiment on Hek293T, 0.316 µM (active); with PA-1, 0.891 µM (active); in the experiment on SKOV3 it was 0.794 µM (active). Besides, the Potency in the experiment on Tov112D is 0.447 µM (active).
Regarding `CC1COC(Nc2ccc3ncnc(Nc4ccc(OCc5nccs5)c(Cl)c4)c3c2)=N1` (stereo not drawn), the Potency result in the experiment with C33A, with Es-2, with HeLa, with JEG-3 and in the experiment on PA-1 was “inactive” each time. For the same compound, the Potency with SKOV3 was 15.8 µM (active).
As to `O=C(Nc1ccc(Cl)cc1F)c1ccccc1O`, the Potency is 14.1 µM (active) with C33A, 15.8 µM (active) with Es-2 and 17.8 µM (active) in the experiment with Hek293T. In the experiment on JEG-3, the Potency entry was “inactive”.
In the case of `Cc1cc(Nc2cc(N3CCN(C)CC3)nc(/C=C/c3ccccc3)n2)n[nH]1`, the Potency with C33A was 28.2 µM (active); in the experiment on CASKI, 3.55 µM (active); with PA-1 it was 2.51 µM (active); in [1] (HiBiT) it was 11.1 µM (active). In the experiment on Es-2, the Potency entry is “inactive”.
For `O=C(c1cccc(Cl)c1F)N1CCN(Cc2cccc(Nc3nccs3)n2)CC1`, the Potency result in the experiment on C33A, in the experiment with Es-2, with JEG-3 and in the experiment on OV90 was “inactive” in each case. Also, the Potency was 1 µM (active) with HeLa and 0.891 µM (active) in the experiment on Tov112D.
For `CC(Oc1cc(-n2cnc3ccc(CN4CCN(C)CC4)cc32)sc1C(N)=O)c1ccccc1C(F)(F)F` (stereo not drawn), the Potency in the experiment with C33A was 8.91 µM (active); in the experiment with Es-2, 7.94 µM (active); in the experiment with HeLa, 3.55 µM (active); in the experiment with JEG-3 it was 5.62 µM (active); in the experiment on PA-1, 11.2 µM (active). Also, the Potency entry in the experiment on OV90 is “inactive”.
For `Cc1cnc(NC(=O)Nc2cc(Br)c(C)cc2OCC2CNCCO2)cn1` (stereo not drawn), the Potency entry in the experiment with C33A, in the experiment with CASKI, with JEG-3, in the experiment with PA-1 and with Tov112D was “inactive” each time. Also, the Potency is 8.91 µM (active) with Hek293T and 10 µM (active) with SKOV3.
In the case of `O=C1C=CC2OC(c3ccccc3)C(O)C2O1` (stereo not drawn), the Potency result in the experiment on C33A, in the experiment with CASKI, in the experiment on HeLa, in the experiment on OV90, in the experiment with SKOV3 and with Tov112D was “inactive” in each case.
